These results are taken from PubChem BioAssay (EPA / NIEHS).

Each structure is given as a SMILES string. “And” between values parts separate entries of the source, which are not always exact repeats. Equal values may be shown once. Inconclusive results are not listed. The source made the active and inactive calls. How the source made its calls, unless noted: active means hit-call score of the fitted dose curve at least 0.9, where 1 is the maximum; inactive means score below 0.9.

Read-out in assay [1]: Transforming growth factor beta 1 (TGFb1), TGFB1 (gene 7040)
The experiment in a line: BSK_BE3C_TGFb1: BioMAP Diversity Plus: BE3C Assay for Transforming growth factor beta 1 (TGFb1) Biomarker Activity (AID 2283036;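 further: TGF-b1 protein level measured by ELISA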). The conditions noted are these: primary human bronchial epithelial cells; actives raise or lower the signal. The gist of the method:
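TGF-b1 measured via ELISA, 24 h after chemical dosing of human bronchial epithelial cells (BE3C). Overt cytotoxicity assessed in parallel by SRB (0.1%, TCA-fixed, 560 nm); analysis bidirectional relative to DMSO.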

Read-out in assay [2]: Transforming growth factor beta 1 (TGFb1), TGFB1 (gene 7040)
Kind of assay: BSK_KF3CT_TGFb1: BioMAP Diversity Plus: KF3CT Assay for Transforming growth factor beta 1 (TGFb1) Biomarker Activity (AID 2283072). The conditions noted are these: primary human keratinocytes with fibroblasts; actives raise or lower the signal. The procedure, abridged:
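TGF-b1 ELISA on a 24 h dosed co-culture of human keratinocytes and foreskin fibroblasts; cytotoxicity tracked in parallel cultures by SRB staining.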

Read-out in assay [3]: CD40, CD40 (gene 958)
The experiment in a line: BSK_LPS_CD40: BioMAP Diversity Plus: LPS Assay for CD40 Biomarker Activity (AID 2283076). As to conditions: primary human HUVEC with PBMC; actives raise or lower the signal. The gist of the method:
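In the LPS system of human endothelial cells with peripheral blood mononuclear cells, CD40 levels were read by ELISA 24 h post-treatment. Signal changes in either direction were fitted against the DMSO baseline, with parallel SRB protein staining.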

Read-out in assay [4]: Tumor necrosis factor (Homo sapiens) (UniProt P01375)
Kind of assay: BSK_LPS_TNFa: BioMAP Diversity Plus: LPS Assay for Tumour Necrosis Factor alpha (TNFa) Biomarker Activity (AID 2283085).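 On AC50: TNFa protein level quantified by ELISA in the co-culture.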 The conditions noted are these: primary human HUVEC with PBMC; actives raise or lower the signal. The gist of the method:
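ELISA-based TNFa endpoint in a human endothelial–PBMC co-culture sampled 24 h post-exposure. Curves were fitted in both directions using DMSO as baseline of activity.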

Read-out in assay [5]: Vascular cell adhesion molecule 1 (VCAM1), VCAM1 (gene 7412)
The experiment in a line: BSK_LPS_VCAM1: BioMAP Diversity Plus: LPS Assay for Vascular cell adhesion molecule 1 (VCAM1) Biomarker Activity (AID 2283086). The conditions noted are these: primary human HUVEC with PBMC; actives raise or lower the signal. The gist of the method:
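Measured by ELISA: VCAM-1 in LPS-activated HUVEC/PBMC co-cultures 24 h after treatment. Values reflect bidirectional fitting with DMSO as baseline.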

Read-out in assay [6]: CD40, CD40 (gene 958)
Kind of assay: BSK_SAg_CD40: BioMAP Diversity Plus: SAg Assay for CD40 Biomarker Activity (AID 2283088). As to conditions: primary human HUVEC with PBMC; actives raise or lower the signal. The procedure, abridged: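 CD40 is measured by fluorescence ELISA in an endothelial/PBMC primary human co-culture at 24 h post-dose. Fitting is bidirectional, DMSO baseline. Parallel SRB staining (560 nm) flags cytotoxicity.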

Read-out in assay [7]: CD69, CD69 (gene 969)
The experiment in a line: BSK_SAg_CD69: BioMAP Diversity Plus: SAg Assay for CD69 Biomarker Activity (AID 2283089).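 On AC50: cell surface CD69 protein quantified by ELISA with fluorescence detection.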 As to conditions: primary human HUVEC with PBMC; actives raise or lower the signal. The gist of the method:
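Primary human vascular co-culture (umbilical vein endothelium with peripheral blood mononuclear cells) exposed to test chemical for 24 h. CD69 levels quantified by fluorescence ELISA; DMSO served as negative control for bidirectional fitting.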

Read-out in assay [8]: Monocyte Chemoattractant Protein-1 (MCP1), CCL2 (gene 6347)
The experiment in a line: BSK_SAg_MCP1: BioMAP Diversity Plus: SAg Assay for Monocyte Chemoattractant Protein-1 (MCP1) Biomarker Activity (AID 2283090). The conditions noted are these: primary human HUVEC with PBMC; actives raise or lower the signal. The gist of the method:
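Values derive from bidirectional fitting of ELISA-measured MCP1 against DMSO controls. Readings were taken 24 h after dosing human vascular endothelial cells co-cultured with peripheral blood mononuclear cells under superantigen stimulation.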

Read-out in assay [9]: Monokine induced gamma interferon (MIG), CXCL9 (gene 4283)
The experiment in a line: BSK_SAg_MIG: BioMAP Diversity Plus: SAg Assay for Monokine induced gamma interferon (MIG) Biomarker Activity (AID 2283092). As to conditions: primary human HUVEC with PBMC; actives raise or lower the signal. The gist of the method: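 Endothelial cells and PBMC were co-cultured, exposed to test chemicals, and sampled 24 h later. MIG was measured by ELISA, and responses were fitted in both directions relative to DMSO.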

Assay [10] can be described thus: BSK_SAg_Proliferation: Cell Proliferation Assessment in the BioMAP Diversity Plus: SAg Assay (AID 2283095).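 Further: relative cell number as total protein by SRB absorbance in sub-confluent culture.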 The conditions noted are these: primary human HUVEC with PBMC. The procedure, abridged: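 A human primary co-culture of umbilical vein endothelium and blood mononuclear cells receives compound; relative cell number is quantified at 96 h by SRB staining and 560 nm absorbance, with DMSO-referenced bidirectional curve fitting.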

A short description of assay [11]: BSK_SAg_SRB: Viability Assessment in the BioMAP Diversity Plus: SAg Assay (AID 2283096).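 Further: cells read one day after compound addition; hits may be either gain or loss of signal compared with DMSO.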 The conditions noted are these: primary human HUVEC with PBMC. The procedure, abridged:
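SRB absorbance at 560 nm served as the viability read-out. Cells (HUVEC plus peripheral blood mononuclear cells) were TCA-fixed and stained 24 h post-dosing; activity fitted in both directions against DMSO controls.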

Assay [12] is described as follows: BSK_BT_PBMCCytotoxicity: PBMC Cytotoxicity Assessment in the BioMAP Diversity Plus: BT Assay (AID 2284225).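 Further: PBMC viability measured by Alamar Blue dye reduction fluorescence.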 The conditions noted are these: primary human B cells with PBMC. The procedure, abridged: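 Primary human co-culture of B cells and PBMC, pre-dosed 1 h then activated with SEB and TSST-1. Cytotoxicity is taken from Alamar Blue dye reduction, added for 6 h at the end of a 90 h incubation.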

Read-out in assay [13]: Secreted IgG (sIgG), gene 3500
The experiment in a line: BSK_BT_sIgG: BioMAP Diversity Plus: BT Assay for Secreted IgG (sIgG) Biomarker Activity (AID 2284226). As to conditions: primary human B cells with PBMC. The procedure, abridged: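 In this multiplexed co-culture system, ELISA quantifies sIgG 24 h post-treatment. Endpoint analysis uses positive fitting direction, DMSO negative control.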

A short description of assay [14]: BSK_BT_Bcell_Proliferation: Viability Assessment in the BioMAP Diversity Plus: BT Assay for B cell Proliferation (AID 2284227). As to conditions: primary human B cells with PBMC. The gist of the method: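 Read-out is absorbance at 560 nm from sulforhodamine B staining of total protein, reflecting relative cell numbers in a human B cell and PBMC co-culture after 72 h of chemical exposure. Values were referenced to DMSO.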

Read-out in assay [15]: Interleukin 6 (IL6), IL6 (gene 3569)
The experiment in a line: BSK_BT_xIL6: BioMAP Diversity Plus: BT Assay for Interleukin 6 (IL6) Biomarker Activity (AID 2284228). The conditions noted are these: primary human B cells with PBMC. The procedure, abridged: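 Secreted IL-6 in the primary human B cell plus PBMC system, measured by Luminex at 24 h post-chemical, DMSO as baseline. Alamar Blue viability: 75,000 cells/well, chemical 1 h before SEB/TSST-1 (20 ng/mL each), 90 h, then 6 h dye.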

Read-out in assay [16]: Interleukin 17A (IL17A), IL17A (gene 3605)
The experiment in a line: BSK_BT_xIL17A: BioMAP Diversity Plus: BT Assay for Interleukin 17A (IL17A) Biomarker Activity (AID 2284229). As to conditions: primary human B cells with PBMC. The procedure, abridged: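 Luminex xMAP quantification of secreted IL-17A after 24 h chemical exposure of a primary human B cell/PBMC co-culture. Signal increases fitted relative to DMSO negative control.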

Read-out in assay [17]: Tumor necrosis factor (Homo sapiens) (UniProt P01375)
Kind of assay: BSK_BT_xTNFa: BioMAP Diversity Plus: BT Assay for Tumor necrosis factor alpha (TNF-alpha) Biomarker Activity (AID 2284230). As to conditions: primary human B cells with PBMC. The procedure, abridged:
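Human primary co-culture of B cells and peripheral blood mononuclear cells; TNF-alpha in supernatant, 24 h post-dose, Luminex multiplex; DMSO = baseline.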

Assay [18] addresses Estrogen receptor (Homo sapiens) (UniProt P03372). The experiment in a line: ATG_ERa_TRANS: Attagene TRANS-FACTORIAL HepG2 Assay for human Estrogen Receptor alpha (ERa) (AID 2282970; active means hit-call score of the fitted dose curve at least 0.9, where 1 is the maximum). As to conditions: HepG2 Attagene TRANS ERa GAL4 reporter, mRNA. The procedure, abridged:
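Reporter transcripts were measured 24 h after dosing by RT-PCR with fluorescent primer extension and capillary electrophoresis. The system is transiently transfected HepG2 expressing exogenous NR-Gal4 chimeras driving GAL4-UAS reporters; DMSO is the baseline.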

Assay [19] can be described thus: BSK_CASM3C_SRB: Viability Assessment in the BioMAP Diversity Plus: CASM3C Assay (AID 2283050).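 Further: total protein by SRB staining as cytotoxicity measure in parallel cultures.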 The conditions noted are these: primary human coronary artery smooth muscle cells.
For assay [20], the target named is Retinoic acid receptor alpha (Homo sapiens) (UniProt P10276). Kind of assay: ATG_RARa_TRANS: Attagene TRANS-FACTORIAL HepG2 Assay for human Retinoic Acid Receptor alpha (RARa) (AID 2283005; active means hit-call score of the fitted dose curve at least 0.9, where 1 is the maximum). The procedure, abridged: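 Reporter transcripts, measured by RT-PCR with fluorescent labeling and capillary electrophoresis after 24 h dosing, reflect activity of an exogenous human RARa–GAL4 fusion in transiently transfected HepG2. Fitted for increase relative to DMSO.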
Sequence of Retinoic acid receptor alpha (Homo sapiens) (P10276 whole entry, looked up, the tested form may be a part): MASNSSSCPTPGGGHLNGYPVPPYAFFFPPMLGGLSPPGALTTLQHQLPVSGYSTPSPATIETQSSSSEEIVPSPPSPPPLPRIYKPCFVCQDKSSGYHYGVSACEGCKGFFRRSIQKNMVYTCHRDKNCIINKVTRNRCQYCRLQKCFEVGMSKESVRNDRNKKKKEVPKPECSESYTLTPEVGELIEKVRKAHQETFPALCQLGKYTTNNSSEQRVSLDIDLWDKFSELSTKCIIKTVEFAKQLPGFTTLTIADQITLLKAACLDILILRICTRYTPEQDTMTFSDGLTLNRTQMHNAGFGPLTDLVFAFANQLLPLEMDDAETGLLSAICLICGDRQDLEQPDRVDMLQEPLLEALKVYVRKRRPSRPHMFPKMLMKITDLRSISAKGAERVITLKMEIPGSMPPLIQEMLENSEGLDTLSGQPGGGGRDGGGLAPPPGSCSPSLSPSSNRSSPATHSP

Sequence of Tumor necrosis factor (Homo sapiens) (P01375 whole entry, looked up): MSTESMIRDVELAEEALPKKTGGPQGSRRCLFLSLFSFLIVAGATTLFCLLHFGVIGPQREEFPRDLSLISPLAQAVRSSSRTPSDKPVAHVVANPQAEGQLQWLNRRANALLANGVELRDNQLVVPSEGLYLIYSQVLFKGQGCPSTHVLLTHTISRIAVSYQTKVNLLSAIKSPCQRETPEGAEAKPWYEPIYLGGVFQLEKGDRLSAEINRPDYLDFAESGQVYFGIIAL
Sequence of Estrogen receptor (Homo sapiens) (P03372 whole entry, looked up, the tested form may be a part): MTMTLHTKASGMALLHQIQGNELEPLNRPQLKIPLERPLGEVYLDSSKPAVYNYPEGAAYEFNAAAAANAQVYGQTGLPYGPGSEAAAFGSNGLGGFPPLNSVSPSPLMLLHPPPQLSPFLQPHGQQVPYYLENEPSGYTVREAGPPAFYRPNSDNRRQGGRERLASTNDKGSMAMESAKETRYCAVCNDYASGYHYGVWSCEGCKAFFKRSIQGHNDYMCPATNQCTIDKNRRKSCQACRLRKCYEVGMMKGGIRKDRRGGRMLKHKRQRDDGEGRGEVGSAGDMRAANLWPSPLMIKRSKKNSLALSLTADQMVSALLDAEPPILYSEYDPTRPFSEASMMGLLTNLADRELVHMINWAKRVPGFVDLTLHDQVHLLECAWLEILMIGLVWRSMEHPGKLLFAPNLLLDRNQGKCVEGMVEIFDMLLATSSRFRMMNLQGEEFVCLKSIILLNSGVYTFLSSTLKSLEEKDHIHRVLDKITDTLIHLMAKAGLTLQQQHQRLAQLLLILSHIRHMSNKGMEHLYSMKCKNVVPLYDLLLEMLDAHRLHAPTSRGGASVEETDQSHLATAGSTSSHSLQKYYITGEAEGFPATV

Consider `CN(C)c1ccc(C(c2ccccc2)c2ccc(N(C)C)cc2)cc1`, for which the outcome in assay [1], in assay [2] and in assay [9] was inactive. Further, the AC50 in [3] is 20 µM (active); in assay [4], 1.6 µM (active); in assay [5], 4.93 µM (active); in assay [6], 14.2 µM (active); in assay [7], 20 µM (active); in assay [8], 12.9 µM (active). The AC50 in [10] was 11.7 µM (active); in [11], 12.6 µM (active); in assay [12], 33.7 µM (active); in assay [13] it was 11.8 µM (active); in [14], 29 µM (active); in assay [15] it was 14.6 µM (active). In addition, the values for the AC50 in assay [16] and in assay [17] were 20 µM (active) and 33.1 µM (active), respectively.

`CCCCCCCCCCCCCCCCCC[N+](C)(C)C`: the compound was classed as inactive in [18], in [1] and in [4]. Also, the AC50 in [19] is 5.94 µM (active); in [2] it was 2.15 µM (active); in assay [3] it was 6.84 µM (active); in [5], 7.96 µM (active); in assay [6], 5 µM (active); in assay [7] it was 7.15 µM (active). Further, the AC50 in [8] is 6.02 µM (active); in [9] it was 8.07 µM (active); in assay [10], 0.995 µM (active); in assay [11] it was 3.82 µM (active); in [12] it was 4.37 µM (active); in [13], 0.706 µM (active). Moreover, the AC50 in assay [14] was 2.66 µM (active); in assay [15], 5 µM (active); in assay [16], 1.36 µM (active); in assay [17] it was 2.62 µM (active).

As to `CC(=O)c1nccs1`, the AC50 in [18] was 39.3 µM (active). The call in assay [20] was inactive.

For `NC(=O)c1ccc(N)cc1`, the compound was classed as inactive in assay [20].

`C/C=C(\C)C(=O)OCC/C=C\CC`: the compound was called inactive in [20].

In the case of `CN(C)Cc1cc(C(C)(C)C)c(O)c(C(C)(C)C)c1`, the result in assay [19], in [3], in assay [4], in [5], in assay [6] and in assay [8] was inactive. Besides, the result in assay [9] and in assay [11] was inactive. The AC50 in [7] was 20 µM (active) and 15.4 µM (active); in assay [10], 17.5 µM (active) and 20 µM (active).

Regarding `NC(N)=Nc1nc(CSCCC(N)=NS(N)(=O)=O)cs1`, in assay [18], the call was inactive.

As for `CCCCCCC1CCC(=O)O1` (stereo not drawn), the compound was classed as inactive in assay [18] and in [20].

`CCOC(=O)CC(=O)OCC`: the compound was classed as inactive in [20].

As for `Cc1cc(-n2nc3ccc(Cl)cc3n2)c(O)c(C(C)(C)C)c1`, the outcome in assay [1], in [19], in assay [2], in assay [3], in assay [4] and in assay [5] was inactive. The result in assay [6], in [7], in [8], in assay [9], in assay [10] and in assay [11] was inactive. For the same compound, the outcome in assay [12], in assay [13], in assay [14], in assay [15], in assay [16] and in [17] was inactive.

As for `Cc1ccnc(N)c1`, the compound was called inactive in assay [20].
